Measurements reported in PubChem BioAssay (NCATS).
For part of these data: Results with a measured potency or affinity are listed apart. The source made the active and inactive calls. Starred links: 1 amine or outer side, 2 acyl side, 3 side chain; linkers in the order of their positions; H or OH if unused. Positions of bridges follow the written chain, without caps; N, C: chain ends. Non-standard residues stand in square brackets, D forms with d. Residues, ends and D or L forms follow the SMILES beside them. ξ: configuration not given here. *: point of attachment. ΔAla(3-NHCONH2) = NC(=O)NC=C(N)C(=O)O; X1 = NC1=NCCC(C(N[*:1])C(=O)[*:2])N1; ξβ3hOrn = NCCCC(N)CC(=O)*; Dap = NC[CH](N)C(=O)O

Assays:
[1] = Ebola virus entry assay, green channel fluorescence
[2] = Ebola virus entry assay, blue channel fluorescence
[3] = Ebola virus entry assay, reporter ratio channel; AC50: Channel type: primary unless noted; outcome: Channel type: primary unless noted
[4] = Ebola virus entry assay, blue channel (ratio component)
[5] = Ebola virus entry reporter assay, green channel fluorescence
[6] = Ebola virus entry cell assay, ratio channel

Measured: outcome

Nc1nnc(-c2cccc(Cl)c2Cl)c(N)n1
inactive: all assays above

O=C(O)P(=O)(O)O
inactive: all assays above

NCCCC(N)CC(=O)NCC1NC(=O)C(CO)NC(=O)C(N)CNC(=O)C(C2CCN=C(N)N2)NC(=O)C(=CNC(N)=O)NC1=O (stereo not drawn) (H-[Dap]S[Dap](ξβ3hOrn)[ΔAla(3-NHCONH2)][X1]; lactam 1-C; configuration not given here)
inactive: all assays above

Nc1cc(-c2ccncc2)c[nH]c1=O
inactive: all assays above

Cc1onc(-c2c(Cl)cccc2Cl)c1C(=O)N[C@@H]1C(=O)N2[C@@H]1SC(C)(C)[C@@H]2C(=O)O
inactive: all assays above

Cn1cc[nH]c1=S
inactive: all assays above

CC(C)NC[C@@H](O)COc1ccc(CC(N)=O)cc1
inactive: all assays above

Cc1c(OCC(F)(F)F)ccnc1CS(=O)c1nc2ccccc2[nH]1 (centres undefined)
inactive: all assays above

CC(C)(C)NC(=O)[C@@H]1CN(Cc2cccnc2)CCN1C[C@@H](O)C[C@@H](Cc1ccccc1)C(=O)N[C@H]1c2ccccc2C[C@H]1O
inactive: all assays above
